Test systems include NCI-H23 lung; NCI-H226 lung; NCI-H322M lung; HOP-62 NSCLC; NCI-H460 lung; HOP-92 NSCLC; NCI-H522 lung; A549/ATCC NSCLC; 786-0 renal; COLO 205 colon; DU-145 prostate; K-562 leukemia; MALME-3M melanoma; MDA-MB-231 breast; RXF 393 renal; SF-268 CNS; SF-295 CNS; SF-539 CNS; UACC-257 melanoma; M14 melanoma.
Holding throughout (experiment): NCI-60 one-dose screen, 48 h (100 = growth as untreated, 0 = no growth, -100 = all killed)
Holding throughout (settings): 10 µM unless noted

Compounds without any hit were thinned out: in the full panel of roughly 83,000, 20% have a hit.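 How to read the values: 0–100, growth inhibition (40 = 60% inhibited); 0, no net growth; -100 to 0, cell death (-40 = 40% of starting cells died; -100 = all dead).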 A number with no mark means an inactive call. Calls of active or inactive are those of the source. The calls were made as follows: active = growth percent below 10; inactive = the rest.

Turning to `COc1ccc(Cl)cc1NC(=O)c1cc2c([nH]1)-c1nc(N)sc1CCC2`, the growth with NCI-H23 lung is 86.4%; in the test on NCI-H226 lung, 95.6%; in the test with NCI-H322M lung, 87.1%; with HOP-62 NSCLC it was 102%; in the test with NCI-H460 lung it was 109%; in the test on HOP-92 NSCLC, 132%. The growth with NCI-H522 lung was 64.3%; in the test on A549/ATCC NSCLC, 69.6%; in the test with 786-0 renal it was 99.7%; in the test on COLO 205 colon, 121%; in the test on DU-145 prostate, 101%; in the test on K-562 leukemia, 74.7%. The growth in the test with MALME-3M melanoma is 101%; in the test with MDA-MB-231 breast, 105%; with RXF 393 renal, 114%; with SF-268 CNS it was 98.2%; with SF-295 CNS it was 106%; in the test on SF-539 CNS, 99.4%. Further, the growth in the test with UACC-257 melanoma is 91%.

In the case of `Cc1ccccc1C[P+](c1ccccc1)(c1ccccc1)c1ccccc1`, the growth was 11.6% in the test on NCI-H23 lung; 32.9% in the test on NCI-H226 lung; 57.7% in the test with NCI-H322M lung; 32.4% in the test on HOP-62 NSCLC; 21% in the test with NCI-H460 lung; -7.58% (active) in the test on HOP-92 NSCLC. Further, the growth in the test with NCI-H522 lung is 0.342% (active); with A549/ATCC NSCLC, 29.9%; in the test with 786-0 renal, 40.7%; with COLO 205 colon, 9.84% (active); in the test with DU-145 prostate, 32.4%; with K-562 leukemia it was 22.4%. Moreover, the growth in the test with MALME-3M melanoma was 5.05% (active); in the test on MDA-MB-231 breast it was 46.3%; in the test on RXF 393 renal, 50.4%; in the test on SF-268 CNS, 16.7%; with SF-295 CNS it was 25.2%; with SF-539 CNS, 33.6%. The growth with UACC-257 melanoma is -1.88% (active).

As to `Cc1ccc(-c2nc3c(N=Nc4ccc(S(N)(=O)=O)cc4)c(N)nn3c(N)c2C#N)cc1`, the growth in the test on NCI-H23 lung was 43.9%; in the test with NCI-H226 lung it was 65%; in the test on NCI-H322M lung, 66.1%; with HOP-62 NSCLC it was 42.6%; with NCI-H460 lung, 27.9%; in the test with HOP-92 NSCLC, 19.6%. In addition, the growth is 28.7% in the test with NCI-H522 lung; 63.1% in the test with A549/ATCC NSCLC; 64.5% in the test with 786-0 renal; 14.5% with COLO 205 colon; 34.6% in the test on DU-145 prostate; 20.3% with K-562 leukemia. The growth was 48.5% in the test with MALME-3M melanoma; 40.1% in the test with MDA-MB-231 breast; 27.9% in the test on RXF 393 renal; 34.5% in the test on SF-268 CNS; 49.2% in the test with SF-295 CNS; 30.7% in the test on SF-539 CNS. In addition, the figures for the growth in the test on UACC-257 melanoma and in the test with M14 melanoma were 72.3% and 46.4%, respectively.

For the molecule `CCOC(=O)c1[nH]c(-c2ccc(Cl)cc2)cc1-c1cccnc1`, the growth in the test with NCI-H23 lung was 35.1%; in the test with NCI-H226 lung, 68.4%; with NCI-H322M lung, 59.4%; in the test with HOP-62 NSCLC it was 10.5%; with NCI-H460 lung, 7.36% (active); in the test with HOP-92 NSCLC it was 17%. Besides, the growth in the test on NCI-H522 lung is -1.79% (active); in the test with A549/ATCC NSCLC, 30.7%; with 786-0 renal, 24.5%; in the test on COLO 205 colon it was -15.5% (active); in the test on DU-145 prostate it was 19%; in the test with K-562 leukemia, 6.33% (active). The growth in the test with MALME-3M melanoma was 72.7%; in the test with MDA-MB-231 breast, 40.3%; in the test with RXF 393 renal, -2.78% (active); with SF-268 CNS it was 46.6%; with SF-295 CNS, 10.9%; in the test with SF-539 CNS it was -24.8% (active). Also, in the test on UACC-257 melanoma, the growth is 86.3%.

As for `CNCCCOc1c(Br)cc(CCNC(=O)/C(Cc2ccc(OC)c(Br)c2)=N/O)cc1Br`, the growth in the test on NCI-H23 lung was 62.7%; in the test on NCI-H226 lung, 77.3%; in the test with NCI-H322M lung it was 70.3%; in the test with HOP-62 NSCLC, 67.5%; in the test with NCI-H460 lung it was 15.8%; with HOP-92 NSCLC, 40.9%. For the same molecule, the growth is 29.3% in the test on NCI-H522 lung; 49.7% with A549/ATCC NSCLC; 40.6% in the test on 786-0 renal; -58.6% (active) in the test with COLO 205 colon; 61.2% in the test with DU-145 prostate; -21.6% (active) with K-562 leukemia. The growth with MALME-3M melanoma is 1.79% (active); in the test with MDA-MB-231 breast, 26.8%; in the test with RXF 393 renal it was 45.3%; with SF-268 CNS it was 53%; in the test on SF-295 CNS it was 19.8%; with SF-539 CNS it was 32.1%. The growth is 4.02% (active) in the test on UACC-257 melanoma and -55.9% (active) in the test with M14 melanoma.

Regarding `Fc1ccc(Nc2ncnc3ccc(-c4cn[nH]c4)cc23)cc1Cl`, the growth in the test with NCI-H23 lung was 80.3%; in the test with NCI-H226 lung it was 57.1%; in the test with NCI-H322M lung it was 15.9%; with HOP-62 NSCLC, 66.2%; in the test with NCI-H460 lung it was 55.5%; in the test on HOP-92 NSCLC, 54.6%. Besides, the growth in the test with NCI-H522 lung is 10.3%; in the test on A549/ATCC NSCLC, 49.5%; with 786-0 renal, 61.5%; with COLO 205 colon it was 60.7%; in the test on DU-145 prostate it was 50.8%; in the test on K-562 leukemia it was 66.5%. In addition, the growth in the test on MALME-3M melanoma is 54.9%; with MDA-MB-231 breast it was 63.5%; with RXF 393 renal, 40.3%; in the test with SF-268 CNS, 59.6%; in the test with SF-295 CNS, 56.3%; in the test on SF-539 CNS it was 49.7%. In addition, the growth in the test on UACC-257 melanoma was 89.5%; with M14 melanoma, 58.7%.

For the molecule `Cc1cc(NC(=O)c2cccc(C(F)(F)F)c2)ccc1-n1ccc2c(NC(=O)c3ccccc3)nccc21`, the growth with NCI-H23 lung was 94.6%; in the test on NCI-H226 lung, 112%; in the test on NCI-H322M lung, 77.4%; in the test with HOP-62 NSCLC, 87.4%; with NCI-H460 lung, 116%; with HOP-92 NSCLC, 123%. Moreover, the growth with NCI-H522 lung was 85.6%; in the test on A549/ATCC NSCLC, 86.8%; with 786-0 renal, 102%; in the test with COLO 205 colon it was 113%; in the test on DU-145 prostate, 112%; in the test on K-562 leukemia, 91.2%. Moreover, the growth with MALME-3M melanoma was 99.7%; in the test with MDA-MB-231 breast, 94.9%; with RXF 393 renal, 118%; with SF-268 CNS, 103%; with SF-295 CNS, 102%; in the test on SF-539 CNS it was 95.9%. Further, the growth with UACC-257 melanoma is 101%.

In the case of `COc1cc(-c2nc(SCC(=O)Nc3ccc(C(C)=O)cc3)[nH]c(=O)c2C#N)cc(OC)c1OC`, the growth with NCI-H23 lung is 38.4%; in the test on NCI-H226 lung it was 58.5%; with NCI-H322M lung, 45.3%; in the test on HOP-62 NSCLC, 20.7%; in the test with NCI-H460 lung, 5.79% (active); in the test on HOP-92 NSCLC, 10.3%. In addition, the growth was -14.5% (active) in the test with NCI-H522 lung; 19.8% in the test with A549/ATCC NSCLC; 35.5% in the test with 786-0 renal; -16.2% (active) in the test with COLO 205 colon; 14.1% in the test with DU-145 prostate; 0.453% (active) with K-562 leukemia. For the same molecule, the growth in the test with MALME-3M melanoma is 69.5%; with MDA-MB-231 breast it was 19.7%; in the test on RXF 393 renal, 24.6%; with SF-268 CNS, 26.9%; in the test with SF-295 CNS, 3.4% (active); in the test with SF-539 CNS, -22.9% (active). In addition, the growth in the test with UACC-257 melanoma is 53.7%.

These data come from PubChem BioAssay (NCI).
